In PubChem BioAssay (NCI):
The panel holds about 83,000 compounds, 20% with a hit somewhere; the sample as a whole holds those more often.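 Plates (96-well) were seeded with cells, treated with compound at one concentration, and incubated for 48 hours before percent growth was determined.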 Values without a mark were called inactive. Active and inactive are the calls of the source. Rule for the calls: active = growth percent below 10; inactive = the rest.

Columns and labels:
Experiment in all cases: NCI-60 one-dose screen, 48 h (100 = growth as untreated, 0 = no growth, -100 = all killed)
SN12C renal = conditions: 10 µM unless noted
UO-31 renal = conditions: 10 µM unless noted
ACHN renal = conditions: 10 µM unless noted
CAKI-1 renal = conditions: 10 µM unless noted
A498 renal = conditions: 10 µM unless noted
CCRF-CEM leukemia = conditions: 10 µM
MOLT-4 leukemia = conditions: 10 µM unless noted
SR leukemia = conditions: 10 µM unless noted
RPMI-8226 leukemia = conditions: 10 µM unless noted
OVCAR-8 ovarian = conditions: 10 µM unless noted
OVCAR-5 ovarian = conditions: 10 µM unless noted
OVCAR-4 ovarian = conditions: 10 µM unless noted
SK-OV-3 ovarian = conditions: 10 µM unless noted
IGROV1 ovarian = conditions: 10 µM unless noted
OVCAR-3 ovarian = conditions: 10 µM unless noted
HS 578T breast = conditions: 10 µM unless noted
NCI/ADR-RES ovarian = conditions: 10 µM unless noted
EKVX NSCLC = conditions: 10 µM
TK-10 renal = conditions: 10 µM unless noted

| Compound | growth (SN12C renal) | growth (UO-31 renal) | growth (ACHN renal) | growth (CAKI-1 renal) | growth (A498 renal) | growth (CCRF-CEM leukemia) | growth (MOLT-4 leukemia) | growth (SR leukemia) | growth (RPMI-8226 leukemia) | growth (OVCAR-8 ovarian) | growth (OVCAR-5 ovarian) | growth (OVCAR-4 ovarian) | growth (SK-OV-3 ovarian) | growth (IGROV1 ovarian) | growth (OVCAR-3 ovarian) | growth (HS 578T breast) | growth (NCI/ADR-RES ovarian) | growth (EKVX NSCLC) | growth (TK-10 renal) |
| --- | --- | --- | --- | --- | --- | --- | --- | --- | --- | --- | --- | --- | --- | --- | --- | --- | --- | --- | --- |
| O=c1c2c(c3ccccc3n1-c1ccccc1)NC(=S)NC2c1ccccc1 (stereo not drawn) | 90.4% | 71.7% | 96.1% | 105% | 102% | -25% (active) | 66.2% | 108% | 50.1% | 106% | 102% | 79.5% | 95.1% | 102% | 105% | 105% | 109% |  |  |
| CCCCCCNc1nc(N2CCOCC2)c2[nH]c(NCCCCCC)nc2n1 | -94.9% (active) | -81% (active) | -92.7% (active) | -63.8% (active) |  | -32.3% (active) | -53.6% (active) | -29.2% (active) | -44.4% (active) | -67.7% (active) | -92% (active) | -88.9% (active) | -97.1% (active) | -55.4% (active) | -98.1% (active) |  | -98% (active) | -51.5% (active) | -97.2% (active) |
| O=C(Nc1ccc(-n2cc(-c3ccncc3)c(-c3ccc(Cl)c(O)c3)n2)cc1)c1cc(Cl)cc(Cl)c1 | 70.2% | 12.3% | 57.3% | -32.1% (active) | 95.9% |  | 24.3% | 15.8% |  | 58.5% | 64.6% | 91.8% | 54.9% | 63% | 85.6% | -14.5% (active) | 54.1% | 75.7% |  |
| CC(C)(C)c1ccc(OCCOC(=O)CBr)cc1 | 116% | 92.9% | 85.9% | 107% | 107% | 56.2% | 63% |  | 88.2% | 83.8% | 104% | 98.8% | 104% | 2.57% (active) | 101% | 108% | 108% | 126% | 109% |
| Cc1[nH]n(C(=S)Nc2nc3cc(Cl)c(F)cc3s2)c(=O)c1N=Nc1ccc(F)c(Cl)c1 | 100% | 93% | 104% |  | 65.8% | 19.3% | -16.5% (active) |  | 70.9% | 103% | 103% | 91.5% | 97.8% | 88.4% | 98.2% | 85% | 103% |  | 129% |
| C/C=C/C/C=C/[C@H](C)C[C@H](O)[C@@H]1C[C@@H]2O[C@H]2/C=C/[C@@H]2OC(C)(C)O[C@H]2/C=C/C[C@H](C)CC(=O)O1 | 38.2% | 5.37% (active) | 38.4% | 19.2% | 96.5% | 24.7% | 34.6% |  | -5.18% (active) | 15.8% | 68.5% | 23.3% | 88.5% | 25.2% | 21.5% | -18.8% (active) | 7.52% (active) | 67.2% | 18.8% |
| O=C(N/N=C\c1ccc(-c2ccc(Br)cc2)o1)c1cc2oc(-c3cccc(C(F)(F)F)c3)cc2[nH]1 | 107% | 122% | 95% |  | 87.6% | 0.0711% (active) | 66.6% | -3.49% (active) | 98.4% | 103% | 88.4% | 106% | 115% | 130% | 101% | 81.1% | 96% | 142% | 127% |
| C=CCNCCC#N | 109% | 102% | 105% | 113% | 120% |  | 107% | 89.7% | 101% | 96.8% | 108% | 106% | 103% | 108% | 114% |  | 117% |  | 110% |
| O=C(Nc1ccc(-n2cc(-c3ccncc3)c(-c3ccc(Cl)c(O)c3)n2)cc1)Nc1cc(C(F)(F)F)cc(C(F)(F)F)c1 | 30.1% | 35.3% | 12% | 8.54% (active) | 17.7% | 2.13% (active) | 9.3% (active) | -0.887% (active) | -25.7% (active) | 18.2% | 38.2% | 26.5% | 15% | 23.4% | 17.3% | -31.2% (active) | 11.3% | 15.9% |  |
| NCCCOc1cc2ccccc2cc1C(=O)Nc1ccc(Cl)cc1OC(=O)c1cc2ccccc2cc1OCCCN | -41.2% (active) |  | -96.7% (active) | -75.7% (active) | -96.1% (active) |  | -17% (active) | -47.5% (active) | -46.6% (active) | -77% (active) | -92.7% (active) | -74.4% (active) | -90.8% (active) |  | -99.1% (active) | -46.8% (active) | -61.5% (active) | -53.7% (active) |  |
| COc1cc(/C(=C2/O[C@@H]([C@H]3COC(C)(C)O3)[C@H]3OC(C)(C)O[C@@H]23)c2ccc3c(c2)OCO3)cc(OC)c1OC | 59.9% |  | 26.4% | 68.6% |  | 93.1% | 106% | 80.9% | 73.7% | 4.49% (active) | 59.2% | 58.1% | 63.1% |  | 74.8% |  | 44.4% | 74.3% |  |
| COc1cccc(-c2cc(-c3cc4ccccc4oc3=O)nc(N)n2)c1 | 98.6% | 55.8% | 98.3% | 111% | 127% | 87.6% | 91.4% |  | 108% | 111% | 98.2% |  |  | 70% | 95% | 80.8% | 105% | 99.2% | 74.5% |
| COC(=O)C(C(=O)OC)C(Br)C(Br)C(Br)c1ccccc1 (stereo not drawn) | 97.9% | 77.7% | 17.9% |  | 116% | -28.9% (active) | 63.8% | -10% (active) | 80.5% | 91.8% | 120% | 90.1% | 109% | 107% | 92.6% |  | 111% |  |  |
| COc1ccc(C(=O)N2N=C(c3ccc(Br)cc3)CC2c2cn(-c3ccccc3)nc2-c2ccccc2)cc1 (stereo not drawn) | 58.9% | 84.5% | 87.8% | 75% | 89.1% | 67.9% | 46.1% |  | 67.9% | 31.5% | 101% | 67.5% | 76.6% | 85.2% | 53.4% | 85.2% | 41.5% | 78.5% |  |
| O=C1OC(c2ccc(-c3ccccc3)cc2)=C/C1=C/c1c2ccccc2cc2ccccc12 | 101% | 92.8% | 97.6% |  | 83.7% | 69.9% | 72.6% | 81.2% | 85.3% | 97.6% | 83.7% | 95.7% | 96% | 101% | 97.9% | 89.8% | 96.5% | 65.5% | 77.9% |
| C/C=C/C/C=C/[C@H](C)C[C@H](O)[C@@H]1C[C@@H]2O[C@H]2/C=C/[C@H](O)[C@@H](O)/C=C/C[C@H](C)CC(=O)O1 | 79.1% | 56.9% | 77.5% |  | 115% | 51.3% | 81.5% | 69.9% | 42.8% | 63.7% | 93.4% | 88.9% | 102% | 78.9% | 84.9% | 11% | 71.6% | 121% | 42.8% |
| COc1cc(-c2nn(-c3ccc(NC(=O)Nc4ccc(Cl)c(Cl)c4)cc3)cc2-c2ccncc2)ccc1Cl | 43.4% | 33.4% | 20.9% | 30.2% | 38.7% | 11.7% | 9.31% (active) | 6.61% (active) | -15.3% (active) | 29.1% | 72.8% | 36.7% | 62.8% | 36.9% | 24.1% | -26.9% (active) | 16.1% | 33.6% |  |
| O=C(CN1CCN(c2cccc(Cl)c2)CC1)N1CCN(c2nnc(-c3ccc(Cl)cc3)c(-c3ccc(Cl)cc3)n2)CC1 | 75.7% |  | 65.3% | 105% | 63.1% | 48.7% | 36.4% |  | -33.5% (active) |  | 96.3% | 76.8% | 105% |  | 72.6% | 61.9% | 70.6% | 59% | 90.2% |
| Cc1ccccc1-n1c(C)nc2cc(NC(=O)c3ccc(Cl)cc3)ccc2c1=O | 68.6% | 77.8% | 48.1% | 58.8% | 60.6% | 52.7% | 71.7% | 73.7% | 44.6% | 84% | 75.9% | 30.1% | 83.2% | 78.6% | 58.9% | 82.1% | 82.4% | 51.5% |  |
